Among all 200,000 compounds or so, about 50 (0.03%) were called active. The rule behind the calls is not given here. For the sample, actives were picked, then their nearest neighbours and some compounds at random. Measured potencies and affinities stand elsewhere.
Biological target: Alkaline phosphatase, tissue-nonspecific isozyme (Homo sapiens) (UniProt P05186)
Assay: human TNAP enzyme activators, primary screen, biochemical, luminescent, no phosphate acceptor, uHTS (AID 1001)
Details: purified TNAP, luminescent activation assay, at 20 µM, hits give high values

Alkaline phosphatase, tissue-nonspecific isozyme (Homo sapiens), sequence (P05186 whole entry, looked up): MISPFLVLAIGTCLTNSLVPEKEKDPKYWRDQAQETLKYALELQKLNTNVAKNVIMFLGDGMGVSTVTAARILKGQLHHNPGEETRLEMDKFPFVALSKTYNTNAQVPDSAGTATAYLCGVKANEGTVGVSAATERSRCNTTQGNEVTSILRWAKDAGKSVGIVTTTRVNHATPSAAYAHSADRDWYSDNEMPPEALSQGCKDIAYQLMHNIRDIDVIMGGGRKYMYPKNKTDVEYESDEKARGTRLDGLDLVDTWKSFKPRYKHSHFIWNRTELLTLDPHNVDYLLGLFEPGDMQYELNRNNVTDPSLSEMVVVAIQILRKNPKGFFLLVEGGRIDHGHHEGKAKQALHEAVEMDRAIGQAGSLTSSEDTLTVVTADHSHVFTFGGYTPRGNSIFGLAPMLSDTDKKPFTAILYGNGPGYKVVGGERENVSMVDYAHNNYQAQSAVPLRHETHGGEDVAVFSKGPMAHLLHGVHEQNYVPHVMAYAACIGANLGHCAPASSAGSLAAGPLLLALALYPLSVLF

SMILES | activation fold
CN(C)CCNc1ccc(-c2nn(C)c(=O)c3ccccc23)cc1[N+](=O)[O-] | 1 (inactive)
COC(=O)C1=C(C)N=C2SC(C#N)=C(N)N2C1c1ccc(OC)cc1 (configuration not stated) | 1 (inactive)
Clc1ccc(-c2nc3ccccn3c2CN2CCCCC2)cc1 | 1.1 (inactive)
Cc1ccc(Nc2nc(N)nc(CN3CCN(C(=O)c4ccco4)CC3)n2)cc1Cl | 1 (inactive)
COc1ccc(Cl)cc1NC(=O)CN1CCC(n2nnc3cc(F)ccc32)CC1 | 1.5 (inactive)
CCn1cc(S(=O)(=O)CC(=O)Nc2ccc3c(c2)OCCO3)c2ccccc21 | 1.1 (inactive)
COc1ccc2[nH]c(=O)c(CN(CCN3CCCC3)C(=O)Nc3ccccc3Cl)cc2c1 | 1.1 (inactive)
CC(=O)NC(=S)Nc1ccc(NC(=O)COc2ccc(C(C)C)cc2)cc1 | 1 (inactive)
COc1ccc(Cl)cc1NC(=O)CN1CCC(n2nnc3ccccc32)CC1 | 1.1 (inactive)
Cc1cc(C)c(NC(=O)CN2CCN(C)CC2)c(C)c1 | 1.2 (inactive)
O=C(NC1CCCCC1)C1CCN(C(=O)c2ccc(-c3ccccc3)cc2)CC1 | 1.1 (inactive)
Cn1nc(CC(=O)NC2CCCCC2)c2ccccc2c1=O | 1.1 (inactive)
CCOC(=O)CSc1nnc(NCC(=O)OC(C)C)c(=O)[nH]1 | 1.2 (inactive)
Cc1c2cc(O)c(=O)cc-2oc2cc(O)c(O)cc12 | 0.4 (inactive)
CCCc1cc(C(=O)NNC(=S)NCC)c2ccccc2n1 | 1.1 (inactive)
CCCCCCCC(=O)NNC(=O)c1ccc(F)cc1 | 2.1 (inactive)
CN1CCN(C(c2ccccn2)c2cc(Cl)c3cccnc3c2O)CC1 (configuration not stated) | 2.5 (inactive)
COC(=O)c1sccc1NC(=O)Cn1nnc(-c2ccc(C)cc2)n1 | 1 (inactive)
CCOC(=O)c1ccc(NCc2ccc3c(c2)OCO3)cc1 | 1 (inactive)
O=C(CSc1nnc(-c2ccccc2)n1-c1ccc(Cl)cc1)N/N=C/c1ccco1 | 1 (inactive)
CC(=O)c1sc(NC(=O)C(C)(C)C)nc1C | 1.1 (inactive)
CC(C)C(OC(=O)C1=Cc2ccccc2OC1)C(=O)NC1CCCC1 (configuration not stated) | 1.2 (inactive)
C=CCN1C(=O)C(C)(C)Nc2ccccc21 | 1.1 (inactive)
CC(/C=N/NC(=O)Cc1cccs1)=C\c1ccccc1 | 1 (inactive)
O=C(CN1CCOCC1)NCCC12CC3CC(CC(C3)C1)C2 | 1.2 (inactive)

SMILES | activation fold
S=C(NCCCn1ccnc1)Nc1ccc(Cl)cc1Cl | 1 (inactive)
Cc1c(Cl)c(C(=O)NNC(=S)Nc2ccc(F)cc2)nn1C | 2.7 (inactive)
CC(C)=CCSc1nnc([C@@H](NC(=O)OC(C)(C)C)C(C)C)o1 | 1.1 (inactive)
Cn1cc(Cl)c(C(=O)NC2CCCC2)n1 | 1.1 (inactive)
CSC1=C(C#N)C2(CCCC2)C(C#N)=C(N)N1 | 1.1 (inactive)
CCN(CC)c1ccc(N=Cc2ccc(N(CC)CC)cc2O)cc1 | 6 (active)
CCOc1ccc(-n2cc(-c3ccccc3)c3c(N4CCOCC4)ncnc32)cc1 | 1.1 (inactive)
CC(=O)Nc1ccc(S(=O)(=O)NCc2ccccn2)cc1 | 1.1 (inactive)
Cc1cccc(NCc2nc(-c3ccccc3)no2)c1 | 1.1 (inactive)
CCOc1ccc(N(C(=O)c2cnsn2)C(C(=O)NC2CCCCC2)c2ccncc2)cc1 (configuration not stated) | 1.2 (inactive)
Cc1nn(C)cc1/C=C/C(=O)c1ccccc1 | 1.1 (inactive)
COC(=O)Cn1c(CN2CCC(Cc3ccccc3)CC2)nc2c1c(=O)n(C)c(=O)n2C | 1.1 (inactive)
Cn1cc(Cl)c(C(=O)NC2CCCCCC2)n1 | 1.2 (inactive)
COc1ccc(-n2cc(CNCCc3cscn3)c(-c3ccccc3Cl)n2)cc1 | 1.1 (inactive)
Cc1nc(N2CCN(C(c3ccccc3)c3ccccc3)CC2)nc2c1C(=O)CCC2 | 1.1 (inactive)
COc1cccc(-c2nnc(Nc3nc4c(F)cccc4s3)o2)c1 | 1.7 (inactive)
CNC(=S)NC1CC2CCCC(C1)N2Cc1ccc(C)cc1 (configuration not stated) | 1.1 (inactive)
Cc1sc2nc(-c3ccccn3)[nH]c(=O)c2c1-c1ccccc1 | 1.4 (inactive)
Cc1ccc2nc(-c3ccccc3)c(CN3CCN(c4ccccc4F)CC3)n2c1 | 1.1 (inactive)
CCc1ccc2oc(-c3ccc(OC)cc3)cc(=Nc3c(C)n(C)n(-c4ccccc4)c3=O)c2c1 | 0.9 (inactive)
COc1ccc(S(=O)(=O)Nc2ccccc2C)cc1 | 1 (inactive)
Clc1ccc(SCCn2ccnc2)cc1 | 1.1 (inactive)
CC(C)c1[nH]nc2c1C1(CCN(Cc3ccccc3)CC1)C(C#N)=C(N)O2 | 0.9 (inactive)
O=S1(=O)NC2CCCCCN2c2ccc(F)cc21 (configuration not stated) | 1.1 (inactive)
CCC(=O)Nc1ccc(/C(C)=N\NC(=O)c2ccc(C)s2)cc1 | 1 (inactive)

SMILES | activation fold
C=CCN1C(=O)C2(NC(=O)c3ccccc3N2)c2ccccc21 (configuration not stated) | 1.1 (inactive)
CN(CCO)C(=O)CCC(=O)Nc1ccc(S(N)(=O)=O)cc1 | 1.1 (inactive)
CCOc1cc(-n2cnnn2)c(OCC)cc1NC(=O)c1cnccn1 | 1.1 (inactive)
COc1ccc(C)cc1-n1[nH]nnc1=S | 1 (inactive)
Cc1ccccc1NC(=O)c1ccc(S(=O)(=O)C(F)F)cc1 | 1.1 (inactive)
Fc1ccc(C2CC(c3ccc(F)cc3)n3ncnc3N2)cc1 (configuration not stated) | 1.1 (inactive)
COc1ccc(C(CNC(=O)CN2C(=O)NC3(CC(C)CC(C)(C)C3)C2=O)N2CCOCC2)cc1 (configuration not stated) | 1.2 (inactive)
Cc1cc2cc3c(cc2nc1SCC(=O)O)CCC3 | 1 (inactive)
CCN(CC)c1ccc(C=Nc2ccc(N(C)C)cc2)c(O)c1 | 2.3 (inactive)
CCc1cc2c(=O)[nH]c(-c3ccccn3)nc2s1 | 1.8 (inactive)
C/C(=N\Nc1ccc(C(=O)O)cc1)c1nc2ccccc2n1C | 0.9 (inactive)
O=C(Nc1cccc2ccccc12)c1ccc([N+](=O)[O-])s1 | 1 (inactive)
CC(=O)NNc1ncnc2c1cnn2-c1ccc(C)c(Cl)c1 | 2.2 (inactive)
COc1cccc(/C=N/NC(=O)c2[nH]c(C)c(C(=O)N/N=C/c3cccc(OC)c3)c2C)c1 | 1.2 (inactive)
Oc1c(C(c2ccc(Cl)cc2)N2CCCC2)cc(Cl)c2cccnc12 (configuration not stated) | 1.2 (inactive)
Cc1ccc(S(=O)(=O)NNC(=O)C(=O)NNc2ccccn2)cc1 | 2.9 (inactive)
Cn1c(=O)c2c(nc(NCc3ccco3)n2C)n(C)c1=O | 1.1 (inactive)
COc1ccc(-n2cc(CNCCc3nc(C)cc(C)n3)c(-c3ccccc3Cl)n2)cc1 | 1 (inactive)
COCCNC(=S)N/N=C(\C)c1ccccc1F | 1 (inactive)
OCCNc1ncnc2c1c(-c1ccccc1)c(-c1ccccc1)n2Cc1ccco1 | 1.1 (inactive)
O=C(CCC(=O)NNc1nc2ccccc2c2nc(-c3ccccc3)nn12)NCCCN1CCCC1=O | 1.1 (inactive)
CCOC(=O)c1csc(Nc2nc3ccc(F)cc3s2)n1 | 1.1 (inactive)
Cc1cccc(C)c1NC(=O)C1(N(C(=O)c2ccccn2)c2ccc(O)cc2)CCCCC1 | 1 (inactive)
CCOC(=O)CSc1nc2c(sc3ccc([N+](=O)[O-])cc32)c(=O)n1Cc1ccco1 | 1.1 (inactive)
COc1ccc2nc(C)cc(SCC(=O)NNC(=O)COc3ccc(C)cc3)c2c1 | 1.1 (inactive)

SMILES | activation fold
Cn1nc(CC(=O)NC2CCCCCC2)c2ccccc2c1=O | 1.1 (inactive)
COC(=O)c1ccc(/C=C2\N=C(SC)SC2=O)cc1 | 1.1 (inactive)
Cc1ccc(O)c(-c2cc(-c3ccccc3[N+](=O)[O-])[nH]n2)c1 | 2.3 (inactive)
CC1CCCN(c2nc3ccccc3nc2C(C#N)C(=O)OC2CCCCC2)C1 (configuration not stated) | 1 (inactive)
Cc1c(C(=O)Oc2cc(N)n(S(C)(=O)=O)n2)cccc1[N+](=O)[O-] | 1 (inactive)
C/C(=N\NC(=O)c1ccc(Cn2cc([N+](=O)[O-])cn2)o1)c1cccc(NC(=O)C(C)C)c1 | 1.1 (inactive)
Cc1cc(N2CCCCC2)nc(N)n1 | 1.1 (inactive)
Cc1ccc(CNC(=O)C2(NC(=O)Nc3ccc(C)cc3)CCCCC2)cc1 | 1.2 (inactive)
COC(=O)Nc1nnc(CCc2ccccc2)s1 | 0.9 (inactive)
COc1cc(OC)cc(-c2nnc(Nc3nc4c(F)cccc4s3)o2)c1 | 1.2 (inactive)
O=C(NNc1ccccn1)C(=O)NNS(=O)(=O)c1ccc(F)cc1 | 2.7 (inactive)
Cc1cc(C)c(-c2csc(NC(=O)C3=NN(c4ccccc4)C(=O)CC3)n2)c(C)c1 | 0.9 (inactive)
COc1ccccc1CNC(=O)Cc1ccc(Br)cc1 | 1.2 (inactive)
Cc1cccc2sc(NC(=O)CN(C)S(=O)(=O)c3ccc(Br)s3)nc12 | 1 (inactive)
O=C(O)/C=C/C(=O)N1CCN(S(=O)(=O)c2cccc(C(F)(F)F)c2)CC1 | 1.1 (inactive)
CC(C)CC(CC(C)C)=NNC(=O)c1ccc2c(c1)OCO2 | 1.1 (inactive)
CCCC(Oc1ccc(Br)cc1)c1nc2c3cc(OC)c(OC)cc3nc(=S)n2[nH]1 (configuration not stated) | 1.2 (inactive)
O=C(NCCCN1CCCC1=O)c1ccc(OCc2ccccc2)cc1 | 1.1 (inactive)
CC(C)N1CC(O)=C(c2nc3ccccc3[nH]2)C1=N | 1.4 (inactive)
COc1ccc(OC)c(-c2c3cc(O)c(=O)cc-3oc3cc(O)c(O)cc23)c1 | 3.9 (active)
CCCCOC(=O)c1ccc(NC(=O)CSCc2n[nH]c(=O)[nH]2)cc1 | 1.4 (inactive)
CCN1/C(=C/C=C/C=C/c2sc3ccccc3[n+]2CC)Sc2ccccc21 | 53.2 (active)
